Screens as filed in PubChem.
The list is not random: actives were taken first. Their share in the collection is about 3.5%.
FAK inh: FAK (human) kinase inhibition; Q05397; biochemical FAK kinase activity assay; inhibition, %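 (tested at 7 µM)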; actives 0.84% (n = 97,000); in the data active = inhibition above about 19%
CD11b adhes inh: blocks human CD11b/CD18 adhesion to fibrinogen | P05107+P11215 | K562 CD11b/CD18 adhesion to fibrinogen, ATPlite luminescence; Mn2+ added to activate the integrin | inhibition, % at 10 µM | actives 0.54% (n = 93,000) | AID 1497;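 active = primary inhibition of 50% or more at 10 µM, then 40% or more on retest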
ERa coact pot: enhances coactivator binding to human estrogen receptor alpha. AID 639. coactivator binding (% of control), % at 25.6 µM. actives 1.3% (n = 86,000). TR-FRET ERalpha-LBD/SRC-Cy5 coactivator binding, 2 h; 100 = basal binding, no effect. P03372; in the data active = activity above about 200%;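 note: binding measured in presence of low estradiol as agonist stimulus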
Target sequence (P03372 whole entry, looked up, the tested form may be a part): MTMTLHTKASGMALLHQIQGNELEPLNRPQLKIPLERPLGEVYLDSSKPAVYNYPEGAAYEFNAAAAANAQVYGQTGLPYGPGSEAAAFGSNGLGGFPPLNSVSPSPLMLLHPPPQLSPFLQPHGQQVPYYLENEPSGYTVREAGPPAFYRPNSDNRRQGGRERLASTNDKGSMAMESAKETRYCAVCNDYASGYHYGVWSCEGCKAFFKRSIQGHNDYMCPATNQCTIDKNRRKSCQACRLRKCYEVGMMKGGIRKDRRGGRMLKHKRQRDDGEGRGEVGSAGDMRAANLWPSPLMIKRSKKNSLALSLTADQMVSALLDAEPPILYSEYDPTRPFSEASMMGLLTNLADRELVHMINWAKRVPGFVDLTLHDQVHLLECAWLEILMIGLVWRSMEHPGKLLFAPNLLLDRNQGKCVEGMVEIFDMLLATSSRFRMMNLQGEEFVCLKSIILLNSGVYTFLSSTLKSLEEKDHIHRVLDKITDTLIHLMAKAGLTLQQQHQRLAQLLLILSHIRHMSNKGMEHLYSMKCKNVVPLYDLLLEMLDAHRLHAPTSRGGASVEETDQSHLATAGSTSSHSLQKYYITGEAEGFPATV
ERa coact inh: ER-alpha (human) coactivator binding inhibition | inhibition, % at 25.6 µM | AID 629 | TR-FRET ER-alpha LBD / SRC-1 peptide, estradiol-bound | P03372 | actives 1.7% (n = 86,000); in the data active = inhibition above about 50%
Mac1 fbg enh: CD11b/CD18-fibrinogen binding enhancement; P05107+P11215; K562 CD11b/CD18 adhesion to fibrinogen, ATPlite luminescence; activation, % at 10 µM; actives 0.07% (n = 93,000); AID 1499;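 active = 10 µM primary screen giving 50% or more activity, confirmed by 40% or more on retest at that dose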
ERb coact inh: ER-beta (human) coactivator binding inhibition; Q92731; TR-FRET ER-beta LBD / SRC1-Cy5 peptide binding; receptor agonist-loaded with 1 µM estradiol; AID 633; inhibition, % at 25.6 µM; actives 1.3% (n = 86,000);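 active = compounds whose percent inhibition of the receptor-coactivator binding signal exceeds about 50% in the single-dose screen, limit read from the data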
Of the large screens only hits and unclear results are named; the others gave an inactive call; [ ] = remark or other dose.

Nc1nc(N)c2sc3nc4c(cc3c2n1)CCC4	none (no result: ERa coact pot, ERa coact inh, ERb coact inh)
CCn1c(SCC(=O)NC(=O)NCc2ccco2)nc2sc(C)c(C)c2c1=O	none (no result: ERa coact pot, ERa coact inh, ERb coact inh)
CCCn1c(SCC(=O)NC(=O)NCc2ccco2)n[nH]c1=O	ERa coact inh 74[fluorescence artefact?], ERb coact inh 63[fluorescence artefact?]
COc1cccc(/C=N/Nc2nnc(C)n2N)c1OCc1ccccc1Cl	none (no result: FAK inh, ERa coact pot, ERa coact inh, ERb coact inh)
CCOc1ccc(C(=O)Nc2ccc(S(=O)(=O)N3CCOCC3)cc2)cc1OCC	none (no result: FAK inh)
CC(=O)NC(=S)Nc1ccc(NC(=O)COc2ccc(Cl)cc2)cc1	none (no result: ERa coact pot, ERa coact inh, ERb coact inh)
Cc1nc2c(C(=O)NCCC(C)C)c[nH]n2c(=O)c1Cc1ccccc1F	CD11b adhes inh 81
Cc1nc2ccc(NS(=O)(=O)c3ccc4c(c3)OCCO4)cc2s1	CD11b adhes inh 102.2 (no result: ERa coact pot, ERa coact inh, ERb coact inh)
O=C(CSc1ncnc2c1oc1ccccc12)Nc1cccc(C(F)(F)F)c1	none
Cc1ccc2nsnc2c1S(=O)(=O)N(Cc1cc2cccc(C)c2[nH]c1=O)CC1CCCO1 (stereo not given)	none
Cn1nc(-c2ccc(C(=O)Nc3cccc(Cl)c3)cc2)c2ccccc2c1=O	ERa coact pot 261
Cc1cc(NC(=O)c2cncc(Br)c2)n(-c2ccccn2)n1	ERa coact pot 294
O=C(c1ccccc1)N1CCN(C2CC(=O)N(CCc3ccccc3)C2=O)CC1 (stereo not given)	none
Cc1nnc(SCC(=O)NC(=O)NCc2ccco2)n1Cc1ccccc1	ERa coact inh 52
COc1cccc(OCc2nnc(SCC(=O)NCc3ccco3)n2CCc2ccccc2)c1	ERa coact inh 57
CCOC(=O)c1[nH]c(C)c(C(=O)N2CCN(C(=O)OCC)CC2)c1CC	ERa coact inh 99.1[fluorescence artefact?] (no result: FAK inh)
CCC(=O)/C=C1/Sc2ccccc2N1CC	none (no result: CD11b adhes inh, Mac1 fbg enh)
Cc1nnc(Sc2nc(Sc3nnc(C)s3)nc(N3CCN(C)CC3)n2)s1	ERb coact inh 60[fluorescence artefact?] (no result: FAK inh, CD11b adhes inh, Mac1 fbg enh)
O=C1NC(Cc2c[nH]c3ccccc23)C(=O)N1Cc1cccc2ccccc12 (stereo not given)	none (no result: FAK inh, ERa coact pot, ERa coact inh, ERb coact inh)
COC(=O)c1ccc(CSc2ncnc3c2oc2ccccc23)o1	ERa coact pot 234[fluorescence artefact?], ERb coact inh 56[fluorescence artefact?]
COc1ccc(Cc2nc(C(=O)Nc3ccc(F)cc3)cs2)cc1	CD11b adhes inh 82.2
CCOc1ccc(N2C(=O)C(c3ccccc3)=C(c3nc4ccccc4s3)C2NC(C)=O)cc1 (stereo not given)	none
CCCc1cc(=O)[nH]c(SCCOC(=O)c2ccccc2)n1	none
COC(=O)c1cc(NC2c3ncccc3C(=O)N2Cc2ccccc2)cc(C(=O)OC)c1 (stereo not given)	none
O=C(Nc1ccn(C2CC(OC(=O)c3ccccc3)C(CO)O2)c(=O)n1)c1ccccc1 (stereo not given)	ERa coact pot 506.6[fluorescence artefact?]
Cc1c(C(=O)N2CCOCC2)sc2ncnc(N3CCc4ccccc4C3)c12	none
O=C(c1cccc(F)c1)N1C2C=CC(C2)C1(C(F)(F)F)C(F)(F)F (stereo not given)	none (no result: CD11b adhes inh, Mac1 fbg enh)
CCOC(=O)c1ccc(NC(=O)CCOc2ccc(C)cc2)cc1	none
O=C(CN(c1ccc(Cl)cc1)S(=O)(=O)c1ccccc1)N1CCN(c2ccccc2)CC1	none
Cc1sc2nc(C(C)Nc3ccccc3N3CCOCC3)[nH]c(=O)c2c1C (stereo not given)	ERa coact pot 253.9
Cc1ccnc(NC(=O)c2c(O)c3ccccc3n(C)c2=O)c1	ERa coact pot 345[fluorescence artefact?] (no result: FAK inh)
CCCSc1nsc(NC(=O)C(c2ccccc2)c2ccccc2)n1	CD11b adhes inh 98
Cc1cccc(C)c1OCC(O)CN (stereo not given)	none
CC(C)C(=O)NC(C)C(c1cccs1)N1CCN(c2ccccc2)CC1 (stereo not given)	none (no result: CD11b adhes inh, Mac1 fbg enh)
CCOc1ccc(CCNC(=O)c2nnc(Cc3ccc(F)cc3)o2)cc1OCC	none (no result: FAK inh, CD11b adhes inh, Mac1 fbg enh)
CSc1nnc(-c2sc3cc(C(F)(F)F)cnc3c2-c2ccccn2)n1C	ERa coact pot 347[fluorescence artefact?]
CCOC(=O)c1ccc(NCc2nc3ccccc3n2C)cc1	none
CCCCN(C(=S)NC(=O)c1ccccc1)c1c(N)n(Cc2ccccc2)c(=O)[nH]c1=O	none (no result: FAK inh, ERa coact pot, ERa coact inh, ERb coact inh)
CCc1cc2ccccc2nc1SCC(=O)Nc1cc(C)on1	none
N#CC1=C(N)OC2=C(CCC/C2=C/c2ccoc2)C1c1ccoc1 (stereo not given)	ERa coact inh 74, ERb coact inh 73[fluorescence artefact?]
N#Cc1c(N)sc(=S)c2c1CCCCC2	ERb coact inh 57.0[fluorescence artefact?]
CCOC(=O)c1c(NC(=S)NC(=O)c2ccc(Cn3cc(Cl)cn3)o2)sc2c1CCC(C)C2 (stereo not given)	Mac1 fbg enh 201 (no result: ERa coact pot, ERa coact inh, ERb coact inh)
CCC(=O)/C=C1/Sc2ccc(OC)cc2N1CC	ERb coact inh 99[fluorescence artefact?] (no result: CD11b adhes inh, Mac1 fbg enh)
COc1cc(NC(=O)CCNC(=O)Cn2cnc3ccccc3c2=O)cc(OC)c1OC	ERa coact inh 83.1[fluorescence artefact?]
O=C(CSc1ncnc2c1oc1ccccc12)Nc1cccc(Cl)c1	ERa coact pot 373[fluorescence artefact?]
COC(=O)c1ccccc1NC(=O)c1ccc(Cn2cc(Cl)cn2)o1	none
O=C(c1cccc(C(=O)N2CCN(c3ncccn3)CC2)c1)N1CCN(c2ncccn2)CC1	none (no result: CD11b adhes inh, Mac1 fbg enh)
Fc1ccc(CSc2nc3ccccc3[nH]2)c2ccccc12	CD11b adhes inh 77
N=c1cc(C2(O)CCCCC2)n2c(nc3ccccc32)s1	CD11b adhes inh 59
Cc1ccc(CNC(=O)C2c3ccccc3C(=O)N3CCc4ccccc4C23)o1 (stereo not given)	none
C=COCCNC(=O)C(=O)NC(C)C	none (no result: ERa coact pot, ERa coact inh, ERb coact inh)
Cc1cc(C(=O)CSc2nnc(-c3ccc(F)cc3)o2)c(C)n1CC1CCCO1 (stereo not given)	ERa coact pot 229[fluorescence artefact?]
CC(=O)N1CSCC1C(=O)N1CCN(c2ccc(N3CCOCC3)nn2)CC1 (stereo not given)	none
Cc1ccc(-n2nnnc2-c2cnn(-c3ccc(F)cc3)c2C(F)(F)F)cc1	none (no result: CD11b adhes inh, Mac1 fbg enh)
CC(C)CSc1nnc2c(n1)[nH]c1ccccc12	none
Cc1[nH]n(-c2ccc(F)cc2)c(=O)c1/C=N/c1sc2c(c1C#N)CCCC2	none (no result: ERa coact pot, ERa coact inh, ERb coact inh)
COc1ccc(CC(=O)Nc2ccc(-c3noc(-c4ccc(Cl)cc4)n3)cc2)cc1	ERa coact inh 66 (no result: CD11b adhes inh, Mac1 fbg enh)
CC(C)(C)n1nnnc1C(c1cccc(C(F)(F)F)c1)N1CCOCC1 (stereo not given)	none (no result: ERa coact pot, ERa coact inh, ERb coact inh)
Fc1ccccc1CSc1ncnc2c1oc1ccccc12	ERa coact pot 213[fluorescence artefact?]
CC(=O)N1CCN=C1SCc1ccccc1	ERa coact pot 263[fluorescence artefact?]
Cc1cccc(NC(=S)NCC(c2cccnc2)N(C)C)c1C (stereo not given)	none (no result: FAK inh, ERa coact pot, ERa coact inh, ERb coact inh)
COc1ccc(N=C2NC(=O)S/C2=C\c2ccc(N(C)C)cc2)cc1	ERa coact inh 54, ERb coact inh 52
O=C(CSc1ncnc2c1oc1ccccc12)Nc1ccccc1F	ERa coact pot 406[fluorescence artefact?], ERb coact inh 55[fluorescence artefact?]
COc1ccc(CC(=O)Nc2ccc(-c3nc4cc(C)ccc4o3)c(O)c2)cc1OC	ERa coact inh 90[fluorescence artefact?], ERb coact inh 53[fluorescence artefact?]
CN(/N=C/c1c[nH]c2ccccc12)c1cnn(-c2ccc(F)c(Cl)c2)c(=O)c1Cl	none
